According to publication PMC4336329 (PLoS ONE, 2015):
Out of some 310,000 compounds screened, about 14,000 (4.5%) showed an effect of 50% or more. Effects have a minus sign here. Shown is part of a subset that was picked to be rich in strong results.

The compounds below were run against human ether-à-go-go-related gene (hERG) potassium channel (human, UniProt Q12809) (assay: primary screen, population patch clamp on CHO cells stably expressing hERG; higher = less effect of the substance).
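Also: peak tail current of the secondary pulse compared with the same well before compound.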

human ether-à-go-go-related gene (hERG) potassium channel, sequence (Q12809 whole entry, looked up): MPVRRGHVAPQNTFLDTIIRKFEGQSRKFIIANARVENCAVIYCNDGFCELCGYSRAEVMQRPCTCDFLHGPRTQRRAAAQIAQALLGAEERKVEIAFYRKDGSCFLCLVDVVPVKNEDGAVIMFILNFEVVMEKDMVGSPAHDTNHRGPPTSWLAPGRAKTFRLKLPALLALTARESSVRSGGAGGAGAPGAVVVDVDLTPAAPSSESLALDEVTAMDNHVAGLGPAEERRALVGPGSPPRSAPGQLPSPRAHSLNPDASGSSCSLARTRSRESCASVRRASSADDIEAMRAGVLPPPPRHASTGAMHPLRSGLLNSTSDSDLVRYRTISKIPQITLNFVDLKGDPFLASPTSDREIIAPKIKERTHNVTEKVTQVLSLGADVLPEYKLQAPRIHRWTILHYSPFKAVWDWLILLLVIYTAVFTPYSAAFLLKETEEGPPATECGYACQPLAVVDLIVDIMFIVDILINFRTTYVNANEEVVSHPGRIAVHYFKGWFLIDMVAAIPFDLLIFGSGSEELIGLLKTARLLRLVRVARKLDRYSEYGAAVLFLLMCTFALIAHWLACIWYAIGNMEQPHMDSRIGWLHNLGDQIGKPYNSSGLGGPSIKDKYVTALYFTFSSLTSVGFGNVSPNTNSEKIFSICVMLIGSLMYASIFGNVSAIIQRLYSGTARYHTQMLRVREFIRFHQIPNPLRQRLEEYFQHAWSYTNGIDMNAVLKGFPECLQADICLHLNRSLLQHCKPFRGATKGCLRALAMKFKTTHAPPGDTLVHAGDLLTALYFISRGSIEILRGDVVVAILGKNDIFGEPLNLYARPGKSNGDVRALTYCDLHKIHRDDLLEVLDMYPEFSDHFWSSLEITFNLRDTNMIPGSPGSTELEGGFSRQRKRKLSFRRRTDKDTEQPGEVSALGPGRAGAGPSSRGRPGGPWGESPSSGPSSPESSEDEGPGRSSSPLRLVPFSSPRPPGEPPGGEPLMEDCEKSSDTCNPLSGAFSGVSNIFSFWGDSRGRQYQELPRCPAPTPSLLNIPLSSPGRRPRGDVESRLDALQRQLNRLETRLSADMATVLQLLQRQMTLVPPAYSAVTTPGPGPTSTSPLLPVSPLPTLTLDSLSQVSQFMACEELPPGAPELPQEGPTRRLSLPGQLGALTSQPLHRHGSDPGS

Row | Compound | hERG current change (%, negative = inhibition) at 10uM
1 | O=C(/C=C\c1ccccc1OC(=O)c1ccccc1F)c1cc2ccccc2o1 | -3.12%
2 | COc1ccc(NC(=O)CN(C)C(=O)c2c(-c3c(F)cccc3Cl)noc2C)cc1 | -16.2%
3 | CCOC(=O)C1CCN(C(=O)CNC(=O)c2nn(-c3ccc(OC)c(Cl)c3)c(=O)c3ccccc23)CC1 | -55%
4 | COc1cccc(CNC(=O)C23CN(Cc4ccccc4)CC2C(c2ccc([N+](=O)[O-])cc2)=NO3)c1 (centres unmarked) | -52.1%
5 | COc1ccc(NC(=O)CSc2nnc(Cc3ccccc3)c(=O)n2N)c(OC)c1 | -18.1%
6 | COc1ccccc1-c1coc2cc(O)cc(O)c2c1=O | 9.89%
7 | O=C(Nc1ccc(F)cc1)N1CCN(CCc2ccccc2)CC1 | -52.3%
8 | CCn1cc(CN2CCCC(C(=O)c3sccc3C)C2)cn1 (centres unmarked) | -27.3%
9 | COc1cccc(N2CCN(C3CCCC(C)C3)CC2)c1 (centres unmarked) | -23.8%
10 | CCN(CC)c1ccc(/C=N/NS(=O)(=O)c2ccc(CNC(C)=O)cc2)cc1 | 13.2%
11 | CC(C)C[C@H](NC(=O)N1c2ccccc2NC(=O)[C@@H]1C(C)C)C(=O)N[C@@H](Cc1ccccc1)C(=O)O | -2.11%
12 | CC1CCN(C(=O)c2cc3c(=O)n4ccccc4nc3s2)CC1 | 18.7%
13 | COc1ccc(C2C(C#N)=C(N)N(N(C)C)C3=C2C(=O)CCC3)cc1 (centres unmarked) | 9.88%
14 | c1ccc(-c2nnc(SCc3nc4ccccc4[nH]3)n2Cc2ccco2)nc1 | -8.18%
15 | Cc1ccc(S(=O)(=O)N2CCCC2)cc1C(=O)NCc1ccccn1 | 5.54%
16 | O=C(O)c1ccc(COc2ccc([N+](=O)[O-])cc2)o1 | 23.2%
17 | O=C(NC(=S)Nc1cc(C(F)(F)F)ccc1N1CCOCC1)c1ccco1 | 3.6%
18 | CCN(C(=O)Nc1ccccc1)c1ccccc1 | 4.25%
19 | CC(C)c1ccc2c(c1)C(N1CCNCC1)Cc1ccc(F)cc1S2.O.O=C(O)/C=C\C(=O)O (centres unmarked) | 5.51%
20 | CCc1ccc(Nc2n[n+](-c3ccccc3)c(-c3ccc(N(CC)CC)cc3)s2)cc1.[Cl-] | -36%
21 | CCOC(=O)c1c(-c2ccc(C)cc2)csc1NC(=O)CCN1CCOCC1 | -42.1%
22 | O=C(NC(Cc1ccccc1)c1ccc2c(c1)OCCCO2)c1ccc(F)cc1 (centres unmarked) | 8.05%

Row | Compound | hERG current change (%, negative = inhibition) at 10uM
23 | COc1ccc(/C(C)=N/NC(=O)CCC(=O)Nc2ccc(Cl)cc2Cl)c(OC)c1 | -3.74%
24 | Cc1ccc(O)c(Nc2ncnc3ccccc23)c1.Cl | 11.8%
25 | O=c1cc(N2CCN(Cc3ccccc3)CC2)[nH]c(=O)n1-c1ccc(Br)cc1 | -10.7%
26 | O=C(c1cccc(C(=O)N2CCN(Cc3ccccc3)CC2)c1)N1CCN(Cc2ccccc2)CC1 | -17.2%
27 | C=CCc1cc(Cl)ccc1OCCOCCNC(C)CC.O=C(O)C(=O)O (centres unmarked) | -69.2%
28 | CC(=O)Nc1ccc(/C=N/NC(=S)NC(C)C)cc1 | 21.3%
29 | CCOc1ccccc1/C=N/NC(=O)Cc1csc(Nc2cccc(C(F)(F)F)c2)n1 | 4.05%
30 | COc1ccc(-c2n[nH]c3c2CN(C(=O)c2ccc(OC)c(OC)c2)CC3)cc1 | -15.5%
31 | CCOC(=O)C(CC)Sc1nc2c(c(=O)[nH]c(=O)n2C)n1C/C=C(/C)Cl (centres unmarked) | -82%
32 | O=C(NCc1ccc(Cl)cc1)C1CCN(S(=O)(=O)c2cccs2)CC1 | -3.7%
33 | COc1cc(OC)cc(C(=O)Nn2cc(C(=O)N3CCN(C)CC3)c3ccccc3c2=O)c1 | 2.72%
34 | CCCCCOC(=O)C1=C(C)NC(=O)NC1c1ccc(OC)cc1 (centres unmarked) | 5.95%
35 | O=C(Cc1ccc(Cl)cc1)N1CCN(C(=O)c2ccco2)CC1 | -12.8%
36 | COc1ccc(NC(=O)C2CCCN2S(=O)(=O)c2cccc3cccnc23)c(OC)c1 (centres unmarked) | -6.73%
37 | S=c1[nH]nc(-c2ccco2)n1/N=C/C=C/c1ccco1 | 13.7%
38 | O=C(Cn1cc2c(n1)CCCC2)NCCCN1CCN(c2ccccc2F)CC1 | -31.1%
39 | Cc1cccc(N2CN=c3s/c(=C\c4ccccn4)c(=O)n3C2)c1 | -1.21%
40 | CCN(CC)CCCN1CC(O)=C(c2nc3ccccc3s2)C1=N | -34.2%
41 | Cc1sc(NC(=O)Cn2[nH]c(=O)c3ccccc3c2=O)nc1-c1ccccc1 | 11.6%
42 | Cl.O=C(OCCN1CCOCC1)c1ccc(Cl)cc1Cl | -0.913%
43 | N/C(=N\O)c1ccccc1-n1cccc1 | 25.7%
44 | OCCn1nc2c3ccccc3nc-2n(-c2ccccc2)c1=S | -9.49%

Row | Compound | hERG current change (%, negative = inhibition) at 10uM
45 | COc1ccc(-n2c(Cc3cccn3C)nnc2SCC(=O)Nc2cc(Cl)ccc2OC)cc1 | -97.9%
46 | COc1ccc(-n2ccc3ccccc32)cc1 | 13%
47 | CC(=O)c1cccc(NS(=O)(=O)c2cc(OCC(N)=O)c(C)cc2Cl)c1 | 6.92%
48 | NC(=S)NNC(=O)/C(=C/c1ccc(Br)cc1)NC(=O)c1ccccc1 | 40%
49 | Cc1ccc(C(=O)C[n+]2cc(-c3ccccc3)n3c2CCCCC3)cc1.[Br-] | -11.3%
50 | CCCCN(C)C1CCN(C(=S)Nc2ccc(OC)cc2)CC1 | -26%
51 | CCC(=O)c1ccc(N2CCN(C(=O)c3ccc(F)cc3)CC2)c(F)c1 | -60%
52 | CCOc1ccc(N/C(SCc2cccc([N+](=O)[O-])c2)=C(/C#N)C(N)=O)cc1 | -59.1%
53 | Cc1nc2sccn2c(=O)c1S(=O)(=O)NCc1ccccc1 | -2.53%
54 | CC(=O)Cc1ccccc1OC(=O)c1ccco1 | 23.6%
55 | CCc1ccc(N(CC(=O)NC2CCCC2)S(=O)(=O)c2c(C)noc2C)cc1 | -7.76%
56 | COC(=O)c1cccc(C(=O)N2CCCC(C(=O)c3cc(F)ccc3F)C2)c1 (centres unmarked) | -21%
57 | O=C(Nc1ccccc1C(=O)N1CCCC1)c1cccc(S(=O)(=O)N2CCCCC2)c1 | -12.1%
58 | CC(C)(C)NC(=O)/C=C/c1cccc(C(F)(F)F)c1 | -8.66%
59 | COC(=O)c1ccc(CSc2nc3cc(Cl)ccc3s2)o1 | 9.32%
60 | Cc1cc2c(cc3c(=O)n(CC(=O)NCCCN4CC(C)CC(C)C4)ncn32)s1 (centres unmarked) | -53.4%
61 | CCN(CC)C(=O)CSc1ncnc2c1cnn2-c1ccccc1 | -14.2%
62 | COc1ccc(CNC(=O)c2cc(=O)c3cc(C)c(C)cc3o2)cc1 | 19.3%
63 | COc1ccc(C(C(=O)NC2CCCCC2)N(C(=O)c2snc(C(N)=O)c2N)c2ccccc2OC)cc1 (centres unmarked) | 11.4%
64 | CCCCC(=O)Nc1ncc2c(n1)CC(C)(C)CC2=O | -5.63%
65 | CN(Cc1ccccc1F)C(=O)CN1CCN(S(=O)(=O)c2ccc3c(c2)OCCCO3)CC1 | -18.4%
66 | O=S(=O)(Nc1cccc(-c2ccc(N3CCOCC3)nn2)c1)c1cc(Cl)ccc1Cl | -26.8%

Row | Compound | hERG current change (%, negative = inhibition) at 10uM
67 | O=C(CN1CCN(c2ccc([N+](=O)[O-])cc2)CC1)Nc1ccccn1 | -77.9%
68 | Nc1c(C(=O)Nc2ccccc2F)sc2nc(-c3cccnc3)ccc12 | 20.9%
69 | Cc1onc(-c2ccccc2)c1C(=O)N1CCN(Cc2ccc3c(c2)OCO3)CC1.Cl | 17.5%
70 | Cc1ccc(CSCc2ccc(C(=O)NC3CCCC3)o2)cc1 | -18.2%
71 | C=CCc1cc(OC)ccc1OCC(O)CN1CCN(c2ccc(OC)cc2)CC1.Cl (centres unmarked) | -71.2%
72 | O=C(C1CCCN1S(=O)(=O)c1cccc2nsnc12)N1CCCCCC1 (centres unmarked) | 7.97%
73 | c1cc(-c2sc(-c3ccncc3)c(-c3ccncc3)c2-c2ccncc2)ccn1 | -66.6%
74 | CC1CCc2c(sc(NC(=O)CN3CCN(C(=O)c4ccco4)CC3)c2C#N)C1 (centres unmarked) | -41.5%
75 | O=C(c1ccc(Br)cc1)N1CCN(S(=O)(=O)c2ccccc2)CC1 | -38.5%
76 | O=c1c2ccccc2ncn1C1CCCCC1 | -19.4%
77 | CCN(CC)S(=O)(=O)c1cc(NC(=O)c2cc([N+](=O)[O-])ccc2N2CCOCC2)ccc1C | -20.5%
78 | CCCCN(CCCC)CCNC(=O)CN1C(=O)COc2ccc(S(=O)(=O)N3CCC(C)CC3)cc21 | -66.5%
79 | O=C(/C=C/c1cccc(Br)c1)NC1CCN(Cc2ccccc2)CC1 | -71.1%
80 | Cc1ccc(N2C(=O)C(CN(C)C)C2c2ccccc2)cc1 (centres unmarked) | -33.1%
81 | CS(=O)(=O)O.Cc1cccc(/C=C2/C(=O)/C(=C/c3ccccc3C)C3CCC2N3C)c1 (centres unmarked) | 6.11%
82 | CCOC(=O)c1cc2c(=O)n3ccccc3nc2n(Cc2ccco2)c1=NC(=O)c1ccccc1OC | -68.9%
83 | CC(=O)c1cccc(NC(=S)N2CCCC2)c1 | 9.57%
84 | Cc1ccc(Cc2c(C)nc3nc(SCC(=O)NCCCN4CCCCCC4)nn3c2C)cc1 | -54.8%
85 | COc1ccc(C(=O)N/C(=C/c2cccnc2)C(=O)N2CCN(C)CC2)cc1OC | 11.4%
86 | CN1CCN(C(=O)C2=C[C@H](c3coc4ccccc4c3=O)C[C@H](OCCCCO)O2)CC1 | -20.3%
